High-throughput results from PubChem BioAssay.
Most compounds without a hit are left out; they make up all but 11% or so of the library.
BAZ2B block: qHTS Assay for Inhibitors of BAZ2B; Bromodomain adjacent to zinc finger domain protein 2B (Homo sapiens), Q9UIF8; 360,000 compounds, 4.4% hits; AID 504333, 2011; Potency, µM (doses to about 114 µM), without a hit: at the highest dose activity change, negative = inhibition, actives largely listed as inhibitors; AlphaScreen BAZ2B-H3K14Ac peptide displacement; also: % is scaled to controls: 0 for no effect and ±100 for the full control effect; nearly all actives have a fitted effect of over 60% in size
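AlphaScreen displacement: compounds (up to 110uM) incubated 30 min at room temperature with a preformed 50 nM BAZ2B/50 nM biotinylated H3K14Ac peptide complex in PBS pH 7.4 with Tween-20. Donor and acceptor beads at 10 ug/mL final added, 20 min light-protected before reading.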
G9a block: qHTS Assay for Inhibitors of Histone Lysine Methyltransferase G9a | Histone-lysine N-methyltransferase EHMT2 (Homo sapiens), Q96KQ7 | G9a H3K9 monomethylation, AlphaScreen, 2 h | Potency, µM (top dose mostly 102 µM), without a hit: at the top dose activity, negative = inhibition, usual class: inhibitors | 350,000 compounds, 8.8% hits | AID 504332, 2011; also: % is scaled to controls: 0 for no effect and ±100 for the full control effect; nearly all actives have a fitted effect of over 75% in size
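Signal arises when biotinylated H3K9 peptide, once monomethylated, bridges streptavidin donor and antibody-captured acceptor beads. Enzyme at 20 nM was preincubated 15 min with test compounds; peptide 500 nM and SAM 20 uM then reacted for 2 h.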
HP1b chromo inh: HTS for Inhibitors of HP1-beta Chromodomain Interactions with Methylated Histone Tails | Potency, µM (top dose mostly 114 µM), for inactives: top-dose activity change, negative = inhibition, hits mostly inhibitors | AlphaScreen HP1-beta / biotin-H3K9me3 peptide binding | 390,000 compounds, 0.56% hits | Chromobox protein homolog 1 (Homo sapiens), P83916; also: nearly all actives have a fitted effect of over 70% in size
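Compound inhibition of the preformed complex between 50 nM HP1-beta and 50 nM biotinylated H3K9me3 peptide was read by AlphaScreen. Buffer was PBS pH 7.4 with 0.01% Tween-20. Incubations ran 30 min at room temperature, with 10 ug/mL donor/acceptor beads.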
L3MBTL1 inh: qHTS Assay for the Inhibitors of L3MBTL1. 230,000 compounds, 0.66% hits. Lethal(3)malignant brain tumor-like protein 1 (Homo sapiens), Q9Y468. Potency, µM (doses to about 57.1 µM), for the others: at the top dose activity, negative = inhibition, actives largely listed as inhibitors. AlphaScreen L3MBTL1–H3K9me1 peptide binding; also: % is scaled to controls: 0 for no effect and ±100 for the full control effect; nearly all actives have a fitted effect of over 60% in size
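Displacement of a biotinylated histone H3(1-15) peptide monomethylated at Lys9 (75 nM) from L3MBTL1 (50 nM) was measured by AlphaScreen after a 30 min room-temperature compound incubation; cefsulodin titration served as intraplate control.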
JMJD2A Tudor inh: qHTS Assay for Inhibitors of JMJD2A-Tudor Domain; AlphaScreen JMJD2A-Tudor / H3K4me3 peptide binding; Potency, µM (series often up to 114 µM), for the others: top-dose activity change, negative = inhibition, most hits filed as inhibitors; Lysine-specific demethylase 4A (Homo sapiens), O75164; AID 504339, 2011; 390,000 compounds, 4.4% hits; also: % is scaled to controls: 0 for no effect and ±100 for the full control effect; nearly all actives have a fitted effect of over 50% in size
Target sequence (O75164 whole entry, looked up, the tested form may be a part): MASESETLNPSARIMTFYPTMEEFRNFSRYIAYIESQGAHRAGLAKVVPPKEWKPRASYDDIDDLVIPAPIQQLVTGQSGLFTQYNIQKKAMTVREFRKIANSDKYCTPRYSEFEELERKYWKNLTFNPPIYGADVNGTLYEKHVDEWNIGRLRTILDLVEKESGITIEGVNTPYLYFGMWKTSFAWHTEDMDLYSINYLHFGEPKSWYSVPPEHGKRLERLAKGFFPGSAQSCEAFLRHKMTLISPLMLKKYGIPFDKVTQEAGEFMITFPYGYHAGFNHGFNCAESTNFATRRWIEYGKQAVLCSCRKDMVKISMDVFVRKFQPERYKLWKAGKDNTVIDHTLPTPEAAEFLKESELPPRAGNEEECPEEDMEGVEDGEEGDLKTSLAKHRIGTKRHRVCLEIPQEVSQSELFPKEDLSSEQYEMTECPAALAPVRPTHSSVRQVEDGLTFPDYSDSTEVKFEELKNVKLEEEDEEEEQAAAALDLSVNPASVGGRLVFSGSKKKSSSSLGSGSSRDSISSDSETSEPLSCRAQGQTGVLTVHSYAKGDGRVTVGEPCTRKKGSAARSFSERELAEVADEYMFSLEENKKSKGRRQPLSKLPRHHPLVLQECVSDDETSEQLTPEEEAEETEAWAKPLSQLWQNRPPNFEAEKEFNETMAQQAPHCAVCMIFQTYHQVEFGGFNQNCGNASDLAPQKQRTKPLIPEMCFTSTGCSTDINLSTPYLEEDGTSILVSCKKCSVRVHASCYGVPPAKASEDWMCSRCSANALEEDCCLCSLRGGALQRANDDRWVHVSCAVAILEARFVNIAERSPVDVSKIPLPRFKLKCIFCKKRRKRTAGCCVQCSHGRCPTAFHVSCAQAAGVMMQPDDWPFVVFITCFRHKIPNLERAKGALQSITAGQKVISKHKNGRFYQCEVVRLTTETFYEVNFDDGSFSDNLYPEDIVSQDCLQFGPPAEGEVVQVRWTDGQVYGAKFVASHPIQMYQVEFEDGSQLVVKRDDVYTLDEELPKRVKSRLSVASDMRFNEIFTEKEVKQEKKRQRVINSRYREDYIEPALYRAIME
The depositor's hits bear a star; [ ] = another dose, or the depositor's remark. Calls follow the shape of the dose curve; as a rule, active = well fitted inhibition curve with a large enough effect; inconclusive = small, poorly fitted or top-dose-only effect; inactive = no such curve, though single readings can be large or run the other way. Potency is read from the fitted curve at half-maximal effect.

`CCCCNc1nnc(SCC(=O)c2c[nH]c3ccccc23)s1` gave BAZ2B block -5%, G9a block 28µM*, HP1b chromo inh 33%, L3MBTL1 inh -4% and JMJD2A Tudor inh -10%.
For C[n+]1ccc(/C=C/c2ccc3ccccc3c2)cc1 the results were G9a block 7.1µM*.
`COC(=O)c1ccc(N2C(=O)CC(N(C)CCc3ccc(OC)c(OC)c3)C2=O)cc1` (stereo not given) gave BAZ2B block 1%, G9a block 35µM*, HP1b chromo inh 39%, L3MBTL1 inh 0% and JMJD2A Tudor inh -8%.
Screening CCN(CCO)Cc1cn[nH]c1-c1ccc(C)c(C)c1 returned BAZ2B block 56µM*, G9a block 3.5µM*, HP1b chromo inh inconclusive, L3MBTL1 inh 3% and JMJD2A Tudor inh 3.5µM*.
For O=S(=O)(c1ccc2ncsc2c1)N1CCN(c2nc(-c3cccs3)nc3ccccc23)CC1 the results were HP1b chromo inh 6% and JMJD2A Tudor inh -22%.
For CCCCn1c(-c2csc3c2CCCC3)n[nH]c1=S the results were BAZ2B block -31%, G9a block inconclusive, HP1b chromo inh -5% and JMJD2A Tudor inh 40µM*.
`CC(Sc1nnc(COc2ccc(Cl)cc2)o1)C(=O)Nc1ccc(N2CCOCC2)cc1` (stereo not given) gave BAZ2B block 13%, G9a block 35µM*, HP1b chromo inh 19%, L3MBTL1 inh 1% and JMJD2A Tudor inh -11%.
Screening COc1ccc(OC)c(NC(=O)Cn2ccn(-c3ccc(OC)c(OC)c3)c(=O)c2=O)c1 returned BAZ2B block -32%, G9a block inconclusive, HP1b chromo inh 7% and JMJD2A Tudor inh inconclusive.
For COc1ccc2c(c1)CCC1C2CC[C@@]2(C)C1CC[C@@H]2NCCCCCCN1C(=O)CCC1=O (stereo not given in full) the results were G9a block 17%[59 µM].
Cc1nn(C(=O)Cn2ccc([N+](=O)[O-])n2)c(C)c1Cl was read as BAZ2B block 0%, G9a block 21%[2.33 µM], HP1b chromo inh 16% and JMJD2A Tudor inh -7%.
Screening Cc1nc(S(=O)(=O)N2CCN(c3cccc(Cl)c3)CC2)cn1C returned BAZ2B block -1%, G9a block -17%[59 µM], HP1b chromo inh 20%[57 µM] and JMJD2A Tudor inh -17%.
Screening Cc1ccc(C2N=C(Nc3nc4ccccc4o3)NC3=C2C(=O)CC(C)(C)C3)cc1 (stereo not given) returned HP1b chromo inh 15%[57 µM] and JMJD2A Tudor inh -5%[57.1 µM].
NC(=O)CC(NC(=O)c1cccc(Br)c1)c1ccc(NC2CCN(Cc3ccccc3)CC2)c([N+](=O)[O-])c1 (stereo not given) was read as BAZ2B block inconclusive, G9a block 50µM*, HP1b chromo inh -11%, L3MBTL1 inh -6% and JMJD2A Tudor inh inconclusive.
For Cc1cccc(C2C=C(c3ccc(C)c(C)c3)Nc3nnnn32)c1 (stereo not given) the results were BAZ2B block 12%, G9a block inconclusive, HP1b chromo inh 36% and JMJD2A Tudor inh 0%.
Cc1cc(OCCn2ccnc2)ccc1C(C)C was read as BAZ2B block 45µM*, G9a block 14µM*, HP1b chromo inh 50µM*, L3MBTL1 inh 10% and JMJD2A Tudor inh 3.2µM*.
CC1=CC(=O)C(C(C)C)=C/C1=N/OS(=O)(=O)c1ccccc1 was read as BAZ2B block 14µM*, HP1b chromo inh inconclusive, L3MBTL1 inh -29% and JMJD2A Tudor inh 45µM*.
`Cc1ccccc1-n1c(-c2ccncc2)n[nH]c1=S` gave BAZ2B block -36%, G9a block inconclusive, HP1b chromo inh 21% and JMJD2A Tudor inh 14µM*.
CN(C)c1ccc(CNC(=O)Cc2ccc(NC(=O)N3CCCCc4ccccc43)cc2)cc1 was read as BAZ2B block 45µM*, G9a block 13µM*, HP1b chromo inh -12% and JMJD2A Tudor inh 50µM*.
